# High-throughput results deposited in PubChem by National Center for Advancing Translational Sciences (NCATS).
# HPGD inh: blocks human HPGD enzyme activity | AID 894 | P15428 | hit rate 4.3% among 150,000 | purified HPGD, NADH fluorescence kinetic, PGE2 substrate | Potency, µM, for the others: at the top dose activity change, negative = inhibition, hits mostly inhibitors; further: potency means the concentration at half of the fitted maximal effect
#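 20 nM HPGD preincubated 15 min at room temperature with compound in 50 mM Tris-HCl pH 8, 0.01% Tween 20. Started with 1 mM NAD+ and 30 uM prostaglandin E2; NADH fluorescence (360/450 nm) read 5 times over 30-s intervals, last minus first.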
# ALDH1A1 block: inhibitors of human aldehyde dehydrogenase 1A1 | P00352 | Purified ALDH1A1, NADH fluorescence, propionaldehyde substrate | Potency, µM (highest dose often 75.3 µM), inactives show top-dose activity, negative = inhibition, hits mostly inhibitors | hit rate 7.3% among 220,000 | AID 1030;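 further: potency means the concentration at half of the fitted maximal effect; plate controls were no enzyme wells and a reference inhibitor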
# Target sequence (P00352 whole entry, looked up): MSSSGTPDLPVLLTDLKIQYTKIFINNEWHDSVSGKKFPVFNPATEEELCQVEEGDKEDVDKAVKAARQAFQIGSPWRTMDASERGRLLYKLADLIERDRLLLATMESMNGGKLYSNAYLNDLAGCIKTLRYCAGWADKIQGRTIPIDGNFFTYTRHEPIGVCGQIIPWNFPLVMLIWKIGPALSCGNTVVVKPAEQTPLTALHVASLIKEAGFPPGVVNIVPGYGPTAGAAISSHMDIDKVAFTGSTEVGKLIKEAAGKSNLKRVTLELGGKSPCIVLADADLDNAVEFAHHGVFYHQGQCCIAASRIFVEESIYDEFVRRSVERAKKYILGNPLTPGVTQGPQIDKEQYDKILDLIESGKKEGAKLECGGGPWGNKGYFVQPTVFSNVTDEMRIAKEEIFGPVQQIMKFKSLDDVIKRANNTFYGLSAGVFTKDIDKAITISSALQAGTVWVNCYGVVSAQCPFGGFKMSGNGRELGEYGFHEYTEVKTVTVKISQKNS
# PNC assembly inh: blocks assembly of the perinucleolar compartment | PC3M PTB-GFP, PNC prevalence imaging, 16 h; active compounds read low | activity change (PNC), negative = inhibition, % at 10 µM | hit rate 3.1% among 140,000 | AID 2417;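 active means readout at or below -70, meaning at least 70% loss of cells showing the perinucleolar compartment, a nuclear body marking cancer cells; inconclusive means readout between -30 and a set limit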;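 further: plate controls were DMSO wells for no effect and camptothecin positive control wells for full effect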
#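 PC3M cells stably expressing PTB-GFP, 750–1000 cells/well, treated 16 h at 37 °C with compound (23 nl of library stock), in duplicate. After paraformaldehyde fixation and Hoechst stain, imaged at 20x; PNC prevalence scored by image analysis.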
# * = called active by the depositor; ? = inconclusive; . = not tested or not shown; [ ] = dose if it differs, or a comment. Compounds with a hit are over-represented: about 11% of the library has one in this group of screens. Unless noted, the call rests on the fitted dose curve; in most records, active means well fitted inhibition curve with a large enough effect (not every such curve was filed as active); inconclusive means small, poorly fitted or top-dose-only effect, or another doubt; inactive means no such curve, though single readings can be large or run the other way. Unless noted, on the % scale 0 is the no-effect control and ±100 the full control effect.
SMILES,HPGD inh,ALDH1A1 block,PNC assembly inh
COc1ccc(CN(CCC#N)C(=S)NC(=O)c2ccccc2)cc1,-12.6%,25.1µM*,38.4
Cn1ccnc1SCCNC(=O)CCc1nnc(CCc2ccccc2)o1,.,-0.9%,.
Cc1c(-c2ccccc2)nc2ccccc2c1C(=O)NCc1cccs1,?,14.1µM*,-18.0
Cc1cccc(-n2cc(CN3CCCN(C=O)CC3)c(-c3cccc(F)c3)n2)c1,.,10µM*,.
COc1cccc(-n2c(SCC(=O)NCCC3=CCCCC3)nc3n[nH]c(C)c3c2=N)c1,-17.0%,20µM*,51.0
CN(c1ncc(C(F)(F)F)cc1Cl)N1C(=O)c2cccc([N+](=O)[O-])c2C1=O,.,-2.3%,.
C[C@H](NC(=O)[C@@H]1C[C@H]1[C@@H](NC(=O)OCc1ccccc1)c1ccccc1)c1ccccc1,-2.7%,2.3%,.
O=S(=O)(c1ccccc1)N1CCC2(CCN(Cc3nccs3)CC2)CC1,-12.3%,8.0%,.
COc1ccc(C(=O)OCC(=O)NCc2ccccc2)c(OC)c1OC,.,2.6%,.
O=C(/C=C/c1cc([N+](=O)[O-])ccc1OC(F)F)Nc1cccc(OC(F)F)c1,-5.8%,14.2%,-10.8
O=S(=O)(c1ccccc1)N1CCC2(CCCN(c3ccncc3)C2)CC1,-0.9%,-1.1%,.
O=C(OC(c1ccccc1)c1nccc2ccccc12)c1cc([N+](=O)[O-])cc([N+](=O)[O-])c1 (stereo not given),-5.8%,-11.2%,?
CCOc1ccc2ccccc2c1/C=N\NC(=O)OC,-8.8%,?,54.6
CCCCSc1nnc(NC(=O)CCc2ccccc2)s1,-8.5%,-0.9%,-81.0*
Cc1sc2ncnc(N/N=C/c3ccccc3O)c2c1C,-18.8%,-3.4%,?
Cc1ccc(CN2CCc3c(OCC(=O)Nc4cccc(C)c4C)cccc3C2=O)cc1,-18.5%,25.1µM*,-23.4
NC(=O)c1ccc(-n2nnnc2Oc2ccccc2C(=O)N2CCOCC2)cc1,-7.8%,12.9%,-122.4*
Cc1ccc(C=C2C(=O)c3ccccc3C2=O)s1,12.6µM*,0.501µM*,12.7
Cc1cccc(NC(=O)c2cc(NC(=O)c3ccco3)ccc2Cl)n1,-7.2%,-12.8%,-110.0*
CNc1sc(C(=O)c2ccc(F)cc2)c(N)c1-c1nc2ccccc2s1,?,-7.0%,4.2
CCCCOC(=O)C1=C(C)Nc2nnnn2C1c1ccccc1Cl (stereo not given),-8.4%,0.447µM*,-7.1
CCOc1ncccc1C(=O)NCCN1C(=O)S/C(=C/c2cccs2)C1=O,-0.8%,-2.8%,-15.2
COc1ccc(CNC(=O)C/C(C)=N/NC(=O)C23CC4CC(CC(C4)C2)C3)cc1,.,14.1µM*,.
NC(=O)C1(N2CCCCC2)CCN(S(=O)(=O)c2cc(Cl)sc2Cl)CC1,.,6.9%,.
C[C@H](NS(=O)(=O)c1ccccc1)C(=O)OCC(=O)NC(=O)Nc1ccc2c(c1)OCCO2,-12.8%,14.1µM*,31.9
SMILES,HPGD inh,ALDH1A1 block,PNC assembly inh
NC(CO)C(=O)NNCc1ccc(O)c(O)c1O (stereo not given),-8.9%,3.44µM*,17.1
COc1cccc(NC(=O)N2CCN(c3nnnn3-c3ccccc3)CC2)c1,.,6.31µM*,.
Cc1nc2ccc(NC(=O)Cc3ccccc3F)cc2s1,.,3.3%,.
COc1ccc(CNC(=O)C/C(C)=N/NC(=O)C(c2ccccc2)c2ccccc2)cc1,-1.2%,22.4µM*,-20.7
C(#Cc1ccccc1)C[N+]1(CC#Cc2ccccc2)CCCCC1,.,-6.9%,.
Cc1ccnn1CC(=O)N/N=C/c1ccc2c(c1)OCO2,-20.5%,4.3%,-27.2
C=CCOC(=O)C1=C(C)Nc2nnnn2C1c1cc(OC)ccc1OC (stereo not given),1.8%,4.47µM*,41.8
Clc1cccc2sc(N3CCN(c4ccccc4)CC3)nc12,-26.6%,4.5%,-2.3
CCCC[C@H](CC)CN=C(N)NC(N)=NCCCCCCN=C(N)NC(N)=NC[C@@H](CC)CCCC,-1.7%,9.8%[20.9 µM],.
COc1ccccc1C(=O)C1CCCN(C(=O)Nc2ccccc2F)C1 (stereo not given),.,9.7%,.
C[N+]1(CCN2C(=O)C3CC=C(Cl)CC3C2=O)CCOCC1 (stereo not given),.,-2.0%,?
Cc1cc(C)nc(NS(=O)(=O)c2ccc(NC(=O)Cn3c(=O)oc4ccccc43)cc2)n1,-12.0%,-9.8%,-17.9
Cc1ccc(N=C2NC(=O)/C(=C/c3cn(C)c4ccccc34)S2)cc1C,-9.5%,0.1%,25.3
COc1ccc(C(=O)Oc2c(C)occc2=O)cc1OC,0.2%,4.7%,?
O=C(NNC(=O)c1sc2ccccc2c1Cl)Nc1ccc(Cl)cc1,-7.7%,8.91µM*,-28.0
Cc1csc(SCC(=O)Nc2c(C)n(C)n(-c3ccccc3)c2=O)n1,-0.7%,2.6%,?
Cc1cccc(NN=C2c3ccccc3-c3ccccc32)c1,-5.7%,?,9.6
CC(=O)c1ccc(N2Cc3ccccc3/C2=N\C(=O)Nc2ccccc2)cc1,-7.5%,15.1%,30.5
COc1ccc2c(c1)C(C)=CC(C)(C)N2S(=O)(=O)c1ccc(C)cc1,.,-1.7%,.
CC1CC(C)(C)NC(=S)S1 (stereo not given),22.4µM*,12.6µM*,-23.7
